Assay results published in PubChem BioAssay (NCATS).
Unmarked numbers belong to inactive results. Inconclusive results are not listed. A call without a number means that no potency is given here. Calls of active or inactive are those of the source. Unless noted, calls follow the shape of the dose curve; as a rule, active = well fitted curve in the direction sought with a large enough effect; inconclusive = small, poorly fitted or top-dose-only effect, or another doubt; inactive = no such curve, though single readings can be large; an effect the other way counts as inactive or inconclusive.

Assays:
[1] = Validation of Assay for Modulators of Lamin A Splicing (AID 1459; active = well fitted curve in the direction sought with a large enough effect in the signal ratio; the % refers to the signal ratio;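 also: cells exposed to compound for two days before reading; ratio rise marks activators and ratio drop marks inhibitors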)
Summary of the method: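 S3 HeLa stably expressing lamin A-EGFP splicing minigene and DsRed2, 600 cells/well in Opti-MEM with 2% FBS, treated 48 h at 37C; laser-scanning cytometry gives GFP/RFP total intensity ratio; ancitabine positive control, 0.5% DMSO vehicle.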

[2] = biological target: DNA repair nuclease/redox regulator APEX1 (Homo sapiens) (UniProt P27695); assay: qHTS Validation Assay for Inhibitors of the Human Apurinic/apyrimidinic Endonuclease 1 (APE1) (AID 1705;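 also: TAMRA fluorescence gain over two minutes as APE1 cuts a quenched THF abasic duplex; series mostly up to about 57 µM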)
Summary of the method: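 Fluorogenic double-stranded THF abasic-site substrate (5'-TAMRA/3'-BHQ-2), 50 nM final. Enzyme preincubated with compound 15 min at room temperature, then substrate added. Kinetic fluorescence (ex 525/em 598 nm) read three times at 60 s intervals; activity taken as third-minus-first read difference.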

[3] = Counterscreen for APE1 Inhibitors: Fluorescent Dye Displacement Validation Assay (AID 1707)
Summary of the method: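 Compounds are scored by their ability to displace Thiazole Orange (250 nM) from a 50 nM TAMRA-tagged duplex bearing a tetrahydrofuran abasic site. Buffer is 50 mM Tris-HCl pH7.5, 50mM NaCl, 2 mM MgCl2, 0.01% Tween-20.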

[4] = qHTS for differential inhibitors of proliferation of Plasmodium falciparum line 3D7 (AID 1876); also: potency is read from the fitted curve at half-maximal effect
[5] = qHTS for differential inhibitors of proliferation of Plasmodium falciparum line D10 (AID 1877);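 also: parasites grown with compound for 72 h before DNA staining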; also: potency is read from the fitted curve at half-maximal effect
[6] = qHTS for differential inhibitors of proliferation of Plasmodium falciparum line Dd2 (AID 1882); conditions: Potency: Plasmodium falciparum Dd2 proliferation inhibition; also: nearly all actives have a fitted effect of over 65% in size; also: potency is read from the fitted curve at half-maximal effect
Summary of the method: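 Dd2-infected erythrocytes (0.3% parasitemia, 2.5% hematocrit final) incubated with compound 72 h at 37 C, 5% CO2; lysed with saponin/Triton buffer containing SYBR Green I, incubated overnight in the dark, then read by fluorescence (485/535 nm). Normalized to 0.29 uM artemisinin and DMSO.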

[7] = qHTS for differential inhibitors of proliferation of Plasmodium falciparum line HB3 (AID 1886); conditions: Potency: Plasmodium falciparum HB3 proliferation inhibition;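 also: parasites grown with compound for 72 h before SYBR Green readout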; also: potency is read from the fitted curve at half-maximal effect
[8] = Validation screen for small molecules that induce DNA re-replication in MCF 10A normal breast cells (AID 463097); also: nearly all actives have a fitted effect of over 60% in size
Summary of the method: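 MCF 10A cells exposed to compound 48 hr at 37 C, 5% CO2, then Hoechst-stained 40 min. Laser-scanning imaging of nuclear DNA content (405 nm ex, 500-530 nm em); re-replication scored as rise in nuclei with elevated fluorescence intensity.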

[9] = Quantitative high throughput screen for delayed death inhibitors of the malarial parasite plastid, 96 hour incubation (AID 488745); also: nearly all actives have a fitted effect of over 70% in size; also: potency is read from the fitted curve at half-maximal effect
Summary of the method: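 Luciferase-expressing P. falciparum in erythrocytes (2% hematocrit, 0.1% parasitemia) incubated with compound for 96 h at 37 C, 5% CO2, in RPMI 1640 with 0.5% Albumax. Growth inhibition read as decreased luminescence.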

[10] = Quantitative high throughput screen for delayed death inhibitors of the malarial parasite plastid, 48 hour incubation (AID 488752); also: nearly all actives have a fitted effect of over 65% in size; also: potency is read from the fitted curve at half-maximal effect
Summary of the method: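 Erythrocytes infected with firefly luciferase-expressing P. falciparum (2% hematocrit, 0.1% parasitemia) cultured with compound for 48 h at 37 C, 5% CO2, in RPMI 1640/0.5% Albumax. Growth inhibition read as loss of luminescence.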

[11] = biological target: M-phase phosphoprotein 8 (Homo sapiens) (UniProt Q99549); assay: qHTS Validation Assay for Inhibitors for MPP8 Chromodomain Interactions with Methylated Histone Tails (AID 488949); also: nearly all actives have a fitted effect of over 55% in size; also: potency is read from the fitted curve at half-maximal effect
Summary of the method: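 MPP8 (50 nM) was pre-bound to 50 nM biotinylated H3(1-18)K9me3 peptide in PBS pH 7.4 with 0.01% Tween-20. Compounds were then added for 30 min at room temperature, and complex disruption was read by AlphaScreen with streptavidin donor and nickel-chelate acceptor beads.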

[12] = biological target: Transient receptor potential cation channel subfamily V member 1 (Homo sapiens) (UniProt Q8NER1); assay: HTS Assay for Compounds that Act as Enhancers of the Vanilloid Receptor 1 (AID 488979)
Summary of the method: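 TRPV1-expressing cells loaded with Fluo-8 calcium dye; compounds added and calcium influx read kinetically for 3 min (agonist phase), then capsaicin at EC20 added and read 2 min more for enhancement. Fluorescence ex 480/em 520 nm.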

[13] = biological target: Thyrotropin receptor (Homo sapiens) (UniProt P16473); assay: qHTS Assay for Antagonists of the Thyroid Stimulating Hormone Receptor (AID 488980); also: series mostly up to about 58 µM
Summary of the method: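 TSHR-transfected HEK293 cells (2000/well) in HEPES-buffered HBSS with 70 uM RO 20-1724 were stimulated with 4 nM TSH (EC80, final) in the presence of compound. cAMP was measured by HTRF competition after lysis and 30 min at RT.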

[14] = biological target: Thyrotropin-releasing hormone receptor (Homo sapiens) (UniProt P34981); assay: qHTS for Small Molecule Agonists and Allosteric Enhancers of Human TRH Receptor: Validation Screen for Agonists (AID 493127;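 active = calcium activation more than 3 SD above the typical response in the agonist read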); conditions: TRH receptor agonist cell assay; at 2 µM; active compounds read high
Summary of the method: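 TRHR cells loaded with fluo-8 calcium dye; FDSS kinetic fluorescence (Ex 480/Em 530) read at 1 s/cycle after 23 nL compound addition. Agonist-mode calcium response recorded before the 10 nM TRH (EC20) addition.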

[15] = biological target: Galactokinase (Homo sapiens) (UniProt P51570); assay: qHTS Validation Assay for Inhibitors of Human Galactokinase (GALK) (AID 493189)
Summary of the method: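 GALK (5 nM) with 35 uM ATP and 100 uM galactose in HEPES pH 8.0 with MgCl2, NaCl, DTT and BSA. Reaction ran 1 h at room temperature. Residual ATP read by Kinase-Glo Plus luminescence.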

[16] = Validation screen for small molecules that induce DNA re-replication in SW480 colon adenocarcinoma cells (AID 504364)
Summary of the method: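 SW480 cells (250/well) exposed 48 h at 37 C, 5% CO2, then Hoechst-stained 40 min. Nuclear DNA content imaged by fluorescence scanning (405 nm excitation, 500-530 nm emission); re-replication scored as increased nuclei with elevated intensity.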

[17] = biological target: Endonuclease 4 (Escherichia coli (strain K12)) (UniProt P0A6C1); assay: Counterscreen for APE1 Inhibitors: qHTS Validation Assay for Inhibitors of Endonuclease IV (AID 1708)
Summary of the method: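 Concentration-response counterscreen run identically to the APE1 assay: 15 min room-temperature preincubation of 2 nM enzyme with compound, reaction started with 50 nM quenched abasic DNA, progress taken from kinetic fluorescence.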

[18] = biological target: Ferritin light chain (Equus caballus) (UniProt P02791); assay: qHTS Validation Assay for Identification of Novel General Anesthetics (AID 2323); also: series mostly up to about 77 µM
Summary of the method: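 Horse-spleen apoferritin (10 uM) in PBS with 50% saturated 1-aminoanthracene; compounds pin-transferred, 10 min at room temperature. Fluorescence read at 380/535 nm, normalized to free 1-AMA and 1-AMA/apoferritin values; four-parameter Hill fit.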

[19] = biological target: Voltage-gated inwardly rectifying potassium channel KCNH2 (Homo sapiens) (UniProt Q12809); assay: qHTS Assay for Small Molecule Inhibitors of the Human hERG Channel Activity (AID 588834);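 also: lower thallium flux fluorescence means stronger hERG block; nearly all actives have a fitted effect of over 50% in size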; also: potency is read from the fitted curve at half-maximal effect
Summary of the method: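 U2OS cells BacMam-transduced with hERG, 2000 cells/well, compound ~10 min at 37 °C before stimulation buffer. FluxOR thallium flux fluorescence read kinetically on FDSS; decrease indicates block; AC50 from Hill fits.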

Galactokinase (Homo sapiens), sequence (P51570 whole entry, looked up): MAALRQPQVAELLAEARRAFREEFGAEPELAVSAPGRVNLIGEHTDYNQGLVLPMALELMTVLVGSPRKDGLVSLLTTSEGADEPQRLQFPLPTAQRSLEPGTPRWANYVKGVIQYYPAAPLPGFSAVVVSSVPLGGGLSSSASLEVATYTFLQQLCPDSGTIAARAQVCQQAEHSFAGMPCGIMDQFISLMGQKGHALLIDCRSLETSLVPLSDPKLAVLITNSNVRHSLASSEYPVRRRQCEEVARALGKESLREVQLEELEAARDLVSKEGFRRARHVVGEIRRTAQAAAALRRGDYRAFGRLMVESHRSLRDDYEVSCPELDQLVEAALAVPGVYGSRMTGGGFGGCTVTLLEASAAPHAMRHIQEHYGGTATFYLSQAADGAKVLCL
Transient receptor potential cation channel subfamily V member 1 (Homo sapiens), sequence (Q8NER1 whole entry, looked up): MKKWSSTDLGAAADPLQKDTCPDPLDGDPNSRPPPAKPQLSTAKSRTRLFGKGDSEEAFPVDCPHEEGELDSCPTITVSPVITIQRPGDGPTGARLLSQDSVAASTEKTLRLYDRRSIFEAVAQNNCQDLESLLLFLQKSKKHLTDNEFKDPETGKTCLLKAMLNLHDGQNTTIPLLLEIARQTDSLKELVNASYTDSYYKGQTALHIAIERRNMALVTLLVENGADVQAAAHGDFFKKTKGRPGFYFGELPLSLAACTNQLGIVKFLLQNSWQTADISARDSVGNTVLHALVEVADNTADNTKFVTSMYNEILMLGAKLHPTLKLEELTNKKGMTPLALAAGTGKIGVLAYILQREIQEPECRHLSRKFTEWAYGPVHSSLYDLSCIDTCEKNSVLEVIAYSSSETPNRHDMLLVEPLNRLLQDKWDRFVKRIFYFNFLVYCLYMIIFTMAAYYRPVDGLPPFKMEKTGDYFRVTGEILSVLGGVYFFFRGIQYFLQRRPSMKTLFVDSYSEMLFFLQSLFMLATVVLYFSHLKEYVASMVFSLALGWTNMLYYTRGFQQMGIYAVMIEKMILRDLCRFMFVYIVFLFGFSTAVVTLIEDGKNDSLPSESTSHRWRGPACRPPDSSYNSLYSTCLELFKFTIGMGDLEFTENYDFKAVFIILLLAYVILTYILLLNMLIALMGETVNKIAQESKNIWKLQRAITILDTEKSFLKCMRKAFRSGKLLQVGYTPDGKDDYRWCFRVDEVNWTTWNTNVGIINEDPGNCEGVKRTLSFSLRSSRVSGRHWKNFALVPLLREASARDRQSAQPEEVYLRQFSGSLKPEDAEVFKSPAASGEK
Voltage-gated inwardly rectifying potassium channel KCNH2 (Homo sapiens), sequence (Q12809 whole entry, looked up): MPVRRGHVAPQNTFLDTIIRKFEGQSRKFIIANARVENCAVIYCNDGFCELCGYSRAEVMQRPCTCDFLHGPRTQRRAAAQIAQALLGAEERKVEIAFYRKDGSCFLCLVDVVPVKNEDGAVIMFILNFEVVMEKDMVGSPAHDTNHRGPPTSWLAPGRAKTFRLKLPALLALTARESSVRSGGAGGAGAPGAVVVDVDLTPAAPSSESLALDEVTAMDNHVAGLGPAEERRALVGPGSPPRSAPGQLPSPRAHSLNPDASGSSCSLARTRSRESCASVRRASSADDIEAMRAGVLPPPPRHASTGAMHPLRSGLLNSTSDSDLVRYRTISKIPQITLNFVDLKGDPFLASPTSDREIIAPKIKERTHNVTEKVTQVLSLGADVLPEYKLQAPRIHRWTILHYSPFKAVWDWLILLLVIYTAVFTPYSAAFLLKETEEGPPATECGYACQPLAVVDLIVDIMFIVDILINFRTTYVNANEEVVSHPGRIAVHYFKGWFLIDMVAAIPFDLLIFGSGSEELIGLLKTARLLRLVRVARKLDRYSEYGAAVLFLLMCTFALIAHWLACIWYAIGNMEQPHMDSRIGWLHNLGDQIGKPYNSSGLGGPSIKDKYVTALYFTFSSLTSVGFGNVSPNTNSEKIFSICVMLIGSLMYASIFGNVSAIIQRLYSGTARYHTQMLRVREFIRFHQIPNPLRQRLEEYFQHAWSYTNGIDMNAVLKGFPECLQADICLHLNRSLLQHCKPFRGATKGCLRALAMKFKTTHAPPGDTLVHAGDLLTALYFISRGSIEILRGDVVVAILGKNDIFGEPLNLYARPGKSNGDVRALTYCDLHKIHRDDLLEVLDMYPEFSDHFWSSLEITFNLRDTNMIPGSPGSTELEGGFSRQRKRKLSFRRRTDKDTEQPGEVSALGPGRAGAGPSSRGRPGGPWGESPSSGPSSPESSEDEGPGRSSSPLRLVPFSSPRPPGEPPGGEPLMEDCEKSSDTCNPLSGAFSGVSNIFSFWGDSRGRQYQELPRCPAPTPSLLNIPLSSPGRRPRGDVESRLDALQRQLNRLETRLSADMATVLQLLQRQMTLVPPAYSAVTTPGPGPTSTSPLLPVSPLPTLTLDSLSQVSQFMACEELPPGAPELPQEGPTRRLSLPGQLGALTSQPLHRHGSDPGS
Thyrotropin-releasing hormone receptor (Homo sapiens), sequence (P34981 whole entry, looked up): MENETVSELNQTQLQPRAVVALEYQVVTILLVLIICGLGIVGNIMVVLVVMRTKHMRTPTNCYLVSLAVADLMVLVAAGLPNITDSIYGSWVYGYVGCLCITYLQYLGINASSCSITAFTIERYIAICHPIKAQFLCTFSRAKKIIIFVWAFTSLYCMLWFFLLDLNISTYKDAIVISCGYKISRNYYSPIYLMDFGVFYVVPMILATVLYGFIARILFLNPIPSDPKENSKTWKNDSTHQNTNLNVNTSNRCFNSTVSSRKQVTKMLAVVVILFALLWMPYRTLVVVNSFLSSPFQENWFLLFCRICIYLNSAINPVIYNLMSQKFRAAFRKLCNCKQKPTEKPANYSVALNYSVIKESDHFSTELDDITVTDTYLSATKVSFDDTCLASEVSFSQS
DNA repair nuclease/redox regulator APEX1 (Homo sapiens), sequence (P27695 whole entry, looked up): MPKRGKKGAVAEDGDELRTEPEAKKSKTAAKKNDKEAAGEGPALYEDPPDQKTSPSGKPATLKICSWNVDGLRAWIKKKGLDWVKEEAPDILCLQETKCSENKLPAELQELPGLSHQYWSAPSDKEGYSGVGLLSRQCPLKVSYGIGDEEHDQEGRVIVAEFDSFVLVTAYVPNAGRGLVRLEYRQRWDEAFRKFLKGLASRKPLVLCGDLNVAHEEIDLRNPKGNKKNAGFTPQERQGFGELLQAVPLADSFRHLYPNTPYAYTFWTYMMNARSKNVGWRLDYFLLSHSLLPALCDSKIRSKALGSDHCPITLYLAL
Ferritin light chain (Equus caballus), sequence (P02791 2-175 limits assumed): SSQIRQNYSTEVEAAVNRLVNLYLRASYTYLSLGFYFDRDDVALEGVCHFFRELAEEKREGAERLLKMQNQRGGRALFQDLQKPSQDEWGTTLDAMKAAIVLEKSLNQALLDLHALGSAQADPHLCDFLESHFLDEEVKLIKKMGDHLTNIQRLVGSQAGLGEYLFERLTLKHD
M-phase phosphoprotein 8 (Homo sapiens), sequence (Q99549 whole entry, looked up): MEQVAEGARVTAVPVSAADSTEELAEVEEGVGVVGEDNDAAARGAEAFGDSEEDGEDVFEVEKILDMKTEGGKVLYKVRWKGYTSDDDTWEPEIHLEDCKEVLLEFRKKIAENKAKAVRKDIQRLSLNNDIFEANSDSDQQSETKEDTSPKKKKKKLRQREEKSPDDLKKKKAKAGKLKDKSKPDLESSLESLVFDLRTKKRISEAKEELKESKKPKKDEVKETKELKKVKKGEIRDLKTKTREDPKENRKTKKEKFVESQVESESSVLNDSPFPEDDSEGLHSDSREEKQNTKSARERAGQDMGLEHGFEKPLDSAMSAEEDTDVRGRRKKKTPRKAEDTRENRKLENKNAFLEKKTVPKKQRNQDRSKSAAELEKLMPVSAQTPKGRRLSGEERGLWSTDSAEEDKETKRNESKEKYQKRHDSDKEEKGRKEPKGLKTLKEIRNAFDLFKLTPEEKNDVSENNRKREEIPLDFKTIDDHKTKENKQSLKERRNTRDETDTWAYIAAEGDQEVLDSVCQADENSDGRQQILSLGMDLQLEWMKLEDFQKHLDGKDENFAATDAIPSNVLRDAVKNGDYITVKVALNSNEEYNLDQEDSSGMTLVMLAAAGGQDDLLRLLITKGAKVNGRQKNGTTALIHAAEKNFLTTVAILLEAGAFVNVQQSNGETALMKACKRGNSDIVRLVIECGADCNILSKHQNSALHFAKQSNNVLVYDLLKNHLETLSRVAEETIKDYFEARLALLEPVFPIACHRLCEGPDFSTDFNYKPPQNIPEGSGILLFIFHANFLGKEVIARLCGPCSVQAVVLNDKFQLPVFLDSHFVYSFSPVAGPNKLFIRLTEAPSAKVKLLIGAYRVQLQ
Thyrotropin receptor (Homo sapiens), sequence (P16473 whole entry, looked up): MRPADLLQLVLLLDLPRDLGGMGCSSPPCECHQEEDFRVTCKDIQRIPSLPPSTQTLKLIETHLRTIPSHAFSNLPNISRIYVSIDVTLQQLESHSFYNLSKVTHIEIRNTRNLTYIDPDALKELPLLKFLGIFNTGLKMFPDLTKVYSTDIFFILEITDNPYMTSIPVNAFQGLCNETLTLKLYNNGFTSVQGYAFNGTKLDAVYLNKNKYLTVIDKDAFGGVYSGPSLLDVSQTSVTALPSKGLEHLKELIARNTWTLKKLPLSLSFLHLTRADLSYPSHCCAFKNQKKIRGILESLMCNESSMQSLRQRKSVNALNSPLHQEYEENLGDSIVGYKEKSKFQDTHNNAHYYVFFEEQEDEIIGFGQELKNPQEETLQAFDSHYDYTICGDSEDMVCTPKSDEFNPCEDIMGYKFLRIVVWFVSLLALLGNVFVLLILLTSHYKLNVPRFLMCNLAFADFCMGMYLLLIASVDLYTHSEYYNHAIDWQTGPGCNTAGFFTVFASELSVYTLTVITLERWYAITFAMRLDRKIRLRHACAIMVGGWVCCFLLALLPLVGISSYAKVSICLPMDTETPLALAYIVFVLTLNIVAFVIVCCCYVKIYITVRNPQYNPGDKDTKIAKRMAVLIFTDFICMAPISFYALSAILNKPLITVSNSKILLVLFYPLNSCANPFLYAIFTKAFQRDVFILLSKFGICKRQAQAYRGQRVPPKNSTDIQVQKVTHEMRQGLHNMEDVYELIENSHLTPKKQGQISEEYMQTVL

SMILES	outcome [1]	Potency [2]	Potency [3]	Potency [4]	Potency [5]	Potency [6]	Potency [7]	outcome [8]	Potency [9]	Potency [10]	Potency [11]	outcome [12]	outcome [13]	activation [14] [%]	outcome [15]	outcome [16]	outcome [17]	outcome [18]	Potency [19]
CC(O)[C@@H](O)[C@H]1CNc2nc(N)[nH]c(=O)c2N1 (some centres undefined)	inactive	inactive	inactive	inactive	inactive	inactive	inactive	inactive	inactive	inactive	inactive	inactive	inactive	0.0625	inactive	inactive	–	–	–
OC[C@H]1O[C@@H](n2cnc3c(N[C@H]4CC5CCC4C5)ncnc32)[C@H](O)[C@@H]1O (some centres undefined)	inactive	inactive	inactive	inactive	inactive	inactive	inactive	inactive	inactive	inactive	inactive	inactive	inactive	0.875	inactive	inactive	inactive	inactive	inactive
NC(=S)c1ccc[n+]([C@@H]2O[C@@H](COP(=O)([O-])OP(=O)(O)OC[C@H]3O[C@@H](n4cnc5c(N)ncnc54)[C@H](OP(=O)(O)O)[C@H]3O)C(O)C2O)c1 (some centres undefined)	inactive	inactive	inactive	inactive	inactive	inactive	inactive	inactive	inactive	inactive	–	inactive	inactive	-0.0625	inactive	inactive	inactive	inactive	inactive
CCCC(=O)NCCc1c2n(c3ccc(OC)cc13)Cc1ccccc1-2	inactive	–	inactive	–	–	inactive	–	inactive	inactive	–	inactive	inactive	inactive	-7.06	inactive	inactive	inactive	inactive	inactive
CNC(=O)[C@H]1O[C@@H](n2cnc3c(NCc4ccc(N)cc4)ncnc32)[C@H](O)[C@H]1O	inactive	inactive	inactive	inactive	inactive	inactive	inactive	inactive	inactive	inactive	inactive	inactive	inactive	-0.312	inactive	inactive	–	inactive	inactive
CNCC[C@@H](Oc1ccc(C(F)(F)F)cc1)c1ccccc1	inactive	–	inactive	–	–	–	–	–	–	–	inactive	–	inactive	18.7	inactive	inactive	inactive	–	–
OC[C@H]1O[C@@H](n2cnc3c(NC4CCCC4)ncnc32)[C@H](O)[C@H]1O	inactive	inactive	inactive	inactive	inactive	inactive	inactive	inactive	inactive	inactive	inactive	inactive	inactive	-0.438	inactive	inactive	inactive	inactive	inactive
CNc1ncnc2c1ncn2[C@@H]1O[C@H](CO)[C@H](O)[C@H]1O	inactive	inactive	inactive	inactive	inactive	inactive	inactive	–	–	–	inactive	inactive	inactive	1.06	inactive	inactive	inactive	inactive	inactive
NC(=S)NCCCC(N)C(=O)O (centres undefined)	inactive	inactive	inactive	inactive	inactive	inactive	inactive	inactive	inactive	inactive	20 µM (active)	inactive	inactive	-0.25	inactive	inactive	inactive	inactive	–
C[C@]12C=CC(=O)C=C1CCC1C2=CC[C@]2(C)[C@@H](C(=O)CN3CCN(c4cc(N5CCCC5)nc(N5CCCC5)n4)CC3)CC[C@@H]12 (some centres undefined)	inactive	inactive	–	–	–	–	–	–	13.1 µM (active)	13.1 µM (active)	–	–	inactive	1.5	inactive	inactive	–	–	inactive
CN1CCc2cc(Cl)c(O)cc2C(c2ccccc2)C1 (centres undefined)	inactive	inactive	inactive	11.2 µM (active)	12.6 µM (active)	8.91 µM (active)	12.6 µM (active)	inactive	–	–	inactive	inactive	inactive	1.12	inactive	inactive	–	inactive	10 µM (active)
NCCCCNS(=O)(=O)c1cccc2c(Cl)cccc12	inactive	inactive	inactive	8.91 µM (active)	10 µM (active)	–	12.6 µM (active)	–	–	14.7 µM (active)	inactive	–	inactive	0.5	inactive	–	inactive	inactive	4.47 µM (active)
Nc1ncnc2c1nc(Sc1ccc(Cl)cc1)n2[C@H]1O[C@@H]2COP(=O)(O)O[C@H]2[C@@H]1O	inactive	inactive	inactive	–	–	–	10 µM (active)	inactive	inactive	inactive	inactive	inactive	inactive	1.31	inactive	inactive	inactive	inactive	inactive
OC[C@H]1O[C@@H](n2cnc3c(Nc4ccccc4)ncnc32)[C@H](O)[C@H]1O	inactive	inactive	inactive	inactive	inactive	inactive	inactive	inactive	–	inactive	inactive	inactive	inactive	0.188	inactive	inactive	inactive	inactive	inactive
